Binding signal data for seven sequences are collected here from paper PMC7862700, “An all-to-all approach to the identification of sequence-specific readers for epigenetic DNA modifications on cytosine”.

What all share (test): DAPPL (digital affinity profiling via proximity ligation, sequencing); 10 mM Tris-HCl pH 7.5, 50 mM NaCl, 1 mM DTT, 4% glycerol, room temperature, 30 min; GST-TFs on glutathione beads, 16-mer random dsDNA library, 0.1% formaldehyde crosslink after washing; high values mean tight binding
What all share (conditions): protein: recombinant; tags: N-terminal GST; dsDNA, one strand shown

In one experiment the target is T1, FLI1 (Homo sapiens, UniProt Q01543 1-452).
T1 sequence: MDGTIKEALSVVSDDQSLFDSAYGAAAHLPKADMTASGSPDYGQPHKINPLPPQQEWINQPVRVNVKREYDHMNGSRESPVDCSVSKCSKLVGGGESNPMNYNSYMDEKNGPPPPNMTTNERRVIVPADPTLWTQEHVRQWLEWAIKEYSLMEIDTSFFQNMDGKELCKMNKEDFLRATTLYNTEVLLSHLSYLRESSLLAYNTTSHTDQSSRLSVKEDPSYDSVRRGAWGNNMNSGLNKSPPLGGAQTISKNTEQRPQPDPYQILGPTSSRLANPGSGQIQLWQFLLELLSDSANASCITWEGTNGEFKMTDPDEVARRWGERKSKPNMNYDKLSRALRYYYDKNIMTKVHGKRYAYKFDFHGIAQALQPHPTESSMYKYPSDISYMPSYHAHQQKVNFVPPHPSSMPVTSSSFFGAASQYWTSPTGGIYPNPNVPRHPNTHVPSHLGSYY
The procedure, abridged: (§1)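 Pools of DNA-barcoded human transcription factors, expressed in yeast as GST fusions on glutathione beads and combined with a tag-only sample, were incubated with 200 nmole of a 16-mer random double-stranded DNA library. Incubation took 30 min at room temperature in Tris/NaCl/DTT/glycerol buffer and was followed by washing, 0.1% formaldehyde crosslinking, proximity ligation (BsaI/T4 ligase, 1 h, 37 °C), PCR amplification and sequencing on an Illumina NextSeq500. Binding signal is the ratio of a hexamer's read frequency for a factor to its frequency for the tag-only sample.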

Another experiment addresses T2, ELK1 (Homo sapiens, UniProt P19419 1-428).
T2 sequence: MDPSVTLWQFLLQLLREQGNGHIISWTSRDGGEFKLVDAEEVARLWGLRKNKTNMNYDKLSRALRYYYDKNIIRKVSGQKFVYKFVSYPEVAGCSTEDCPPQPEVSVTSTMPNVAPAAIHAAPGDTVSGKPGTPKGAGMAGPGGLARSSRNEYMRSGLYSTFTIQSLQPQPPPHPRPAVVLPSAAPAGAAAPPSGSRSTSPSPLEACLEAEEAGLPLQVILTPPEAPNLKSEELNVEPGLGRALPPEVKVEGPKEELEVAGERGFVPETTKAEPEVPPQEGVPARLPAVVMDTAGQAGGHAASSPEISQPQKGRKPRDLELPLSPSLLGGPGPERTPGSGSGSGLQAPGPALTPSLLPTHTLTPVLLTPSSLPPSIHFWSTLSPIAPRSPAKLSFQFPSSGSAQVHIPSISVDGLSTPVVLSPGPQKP
The procedure, abridged:
as §1

The target in another experiment is T3, GABPA (Homo sapiens, UniProt Q06546 1-454).
T3 sequence: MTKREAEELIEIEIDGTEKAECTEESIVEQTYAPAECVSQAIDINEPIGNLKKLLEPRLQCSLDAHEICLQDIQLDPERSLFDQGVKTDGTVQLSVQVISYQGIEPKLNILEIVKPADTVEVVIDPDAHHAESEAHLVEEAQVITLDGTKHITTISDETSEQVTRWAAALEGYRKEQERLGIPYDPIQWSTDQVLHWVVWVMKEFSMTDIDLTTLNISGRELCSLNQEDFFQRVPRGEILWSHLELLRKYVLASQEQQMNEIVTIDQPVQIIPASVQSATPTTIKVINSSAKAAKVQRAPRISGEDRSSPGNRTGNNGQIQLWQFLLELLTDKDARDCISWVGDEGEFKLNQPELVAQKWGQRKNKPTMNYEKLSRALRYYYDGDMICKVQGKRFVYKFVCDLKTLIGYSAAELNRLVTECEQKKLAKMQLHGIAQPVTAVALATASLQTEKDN
The procedure, abridged: as §1

The next experiment has as its target T4, ERG (Homo sapiens, UniProt P11308 1-479).
T4 sequence: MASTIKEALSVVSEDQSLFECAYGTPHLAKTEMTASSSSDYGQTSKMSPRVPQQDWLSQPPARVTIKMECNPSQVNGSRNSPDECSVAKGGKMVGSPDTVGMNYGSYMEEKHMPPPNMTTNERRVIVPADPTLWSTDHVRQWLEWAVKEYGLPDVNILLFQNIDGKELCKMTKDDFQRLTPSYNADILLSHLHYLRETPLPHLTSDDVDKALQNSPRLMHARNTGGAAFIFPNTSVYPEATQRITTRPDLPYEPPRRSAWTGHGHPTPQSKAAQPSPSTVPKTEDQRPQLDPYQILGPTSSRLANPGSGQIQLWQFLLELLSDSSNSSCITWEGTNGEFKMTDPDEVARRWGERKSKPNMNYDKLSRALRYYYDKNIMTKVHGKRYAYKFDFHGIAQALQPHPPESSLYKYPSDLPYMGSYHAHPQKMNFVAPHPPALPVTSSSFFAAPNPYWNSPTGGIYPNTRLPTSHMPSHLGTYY
A digest of the protocol: as §1

Another experiment deals with ELF1 (Homo sapiens, UniProt P32519 1-619). A digest of the protocol:
as §1

A further experiment has as its target T5, EHF (Homo sapiens, UniProt Q9NZC4 1-300).
T5 sequence: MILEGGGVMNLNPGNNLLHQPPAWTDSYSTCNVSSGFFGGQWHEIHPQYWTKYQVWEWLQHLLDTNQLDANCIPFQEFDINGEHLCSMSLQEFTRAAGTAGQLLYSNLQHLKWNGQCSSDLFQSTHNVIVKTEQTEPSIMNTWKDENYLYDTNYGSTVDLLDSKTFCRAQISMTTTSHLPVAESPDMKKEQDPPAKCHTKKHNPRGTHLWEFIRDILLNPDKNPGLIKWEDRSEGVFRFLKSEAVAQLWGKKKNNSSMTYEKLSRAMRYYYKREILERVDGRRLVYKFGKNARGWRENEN
The procedure, abridged: as §1

The target of a further experiment is SPI1 (Homo sapiens, UniProt P17947 1-270). The procedure, abridged: as §1
The target of a further experiment is SPIB (Homo sapiens, UniProt Q01892 1-262). The procedure, abridged: as §1
Chain of SPIB (Q01892 whole entry): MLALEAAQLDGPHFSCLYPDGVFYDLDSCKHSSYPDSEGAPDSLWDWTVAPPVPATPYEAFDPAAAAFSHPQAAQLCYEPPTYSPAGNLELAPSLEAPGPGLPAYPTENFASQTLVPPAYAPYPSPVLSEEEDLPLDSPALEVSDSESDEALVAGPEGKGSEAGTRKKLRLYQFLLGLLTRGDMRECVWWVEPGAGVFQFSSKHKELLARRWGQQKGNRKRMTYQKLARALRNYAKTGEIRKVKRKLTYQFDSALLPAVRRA
Another experiment has as its target T6, ELK3 (Homo sapiens, UniProt P41970 1-407).
T6 sequence: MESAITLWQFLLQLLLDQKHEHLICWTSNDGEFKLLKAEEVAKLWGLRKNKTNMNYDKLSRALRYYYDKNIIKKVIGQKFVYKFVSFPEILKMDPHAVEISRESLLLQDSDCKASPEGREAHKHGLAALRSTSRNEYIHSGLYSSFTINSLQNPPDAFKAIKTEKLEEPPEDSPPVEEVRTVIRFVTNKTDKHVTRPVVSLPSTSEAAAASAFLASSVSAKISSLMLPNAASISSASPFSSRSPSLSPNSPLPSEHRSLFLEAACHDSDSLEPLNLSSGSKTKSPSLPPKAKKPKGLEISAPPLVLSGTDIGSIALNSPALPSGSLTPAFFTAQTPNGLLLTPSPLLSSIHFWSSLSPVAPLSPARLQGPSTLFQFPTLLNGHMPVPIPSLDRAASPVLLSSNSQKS
The procedure, abridged: as §1

Chain of ELF1 (P32519 whole entry): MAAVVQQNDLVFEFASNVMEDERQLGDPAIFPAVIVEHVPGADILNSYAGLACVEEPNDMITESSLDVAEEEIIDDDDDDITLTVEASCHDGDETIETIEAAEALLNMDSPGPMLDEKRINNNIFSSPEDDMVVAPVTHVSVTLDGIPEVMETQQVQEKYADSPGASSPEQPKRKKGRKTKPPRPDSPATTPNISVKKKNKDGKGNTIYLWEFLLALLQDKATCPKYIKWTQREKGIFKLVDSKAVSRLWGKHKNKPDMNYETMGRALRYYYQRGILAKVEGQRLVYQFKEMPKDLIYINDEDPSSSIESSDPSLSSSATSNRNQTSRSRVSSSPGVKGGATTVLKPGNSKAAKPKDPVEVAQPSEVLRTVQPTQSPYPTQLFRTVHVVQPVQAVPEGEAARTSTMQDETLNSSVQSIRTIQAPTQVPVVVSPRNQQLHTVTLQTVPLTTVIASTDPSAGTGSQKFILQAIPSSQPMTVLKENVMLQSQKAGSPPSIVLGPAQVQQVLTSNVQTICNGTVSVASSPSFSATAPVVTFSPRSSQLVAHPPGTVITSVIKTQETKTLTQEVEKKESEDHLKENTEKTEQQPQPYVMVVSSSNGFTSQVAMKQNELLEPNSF

Consider TATGGC, for which the binding signal with FLI1 is 1.19 fold enrichment (6-mer frequency, TF over GST control); in the experiment with ELK1, 1.29 fold enrichment (6-mer frequency, TF over GST control); with GABPA it was 1.26 fold enrichment (6-mer frequency, TF over GST control); with ERG it was 1.27 fold enrichment (6-mer frequency, TF over GST control); with ELF1 it was 1.24 fold enrichment (6-mer frequency, TF over GST control); with EHF, 1.1 fold enrichment (6-mer frequency, TF over GST control). In addition, the binding signal was 1.12 fold enrichment (6-mer frequency, TF over GST control) with SPI1; 1.18 fold enrichment (6-mer frequency, TF over GST control) in the experiment with SPIB; 1.16 fold enrichment (6-mer frequency, TF over GST control) with ELK3.
For the sequence AACATC, the binding signal is 1.5 fold enrichment (6-mer frequency, TF over GST control) with FLI1; 1.35 fold enrichment (6-mer frequency, TF over GST control) in the experiment with ELK1; 1.41 fold enrichment (6-mer frequency, TF over GST control) with GABPA; 1.48 fold enrichment (6-mer frequency, TF over GST control) with ERG; 1.45 fold enrichment (6-mer frequency, TF over GST control) with ELF1; 1.51 fold enrichment (6-mer frequency, TF over GST control) in the experiment with EHF. The binding signal was 1.45 fold enrichment (6-mer frequency, TF over GST control) with SPI1; 1.37 fold enrichment (6-mer frequency, TF over GST control) with SPIB; 1.47 fold enrichment (6-mer frequency, TF over GST control) with ELK3.
On to GATTCT, for which the binding signal with FLI1 is 1.28 fold enrichment (6-mer frequency, TF over GST control); in the experiment with ELK1, 1.22 fold enrichment (6-mer frequency, TF over GST control); with GABPA, 1.29 fold enrichment (6-mer frequency, TF over GST control); with ERG, 1.21 fold enrichment (6-mer frequency, TF over GST control); with ELF1, 1.26 fold enrichment (6-mer frequency, TF over GST control); in the experiment with EHF it was 1.26 fold enrichment (6-mer frequency, TF over GST control). The binding signal was 1.3 fold enrichment (6-mer frequency, TF over GST control) in the experiment with SPI1; 1.27 fold enrichment (6-mer frequency, TF over GST control) with SPIB; 1.33 fold enrichment (6-mer frequency, TF over GST control) in the experiment with ELK3.
In the case of TCTCGG, the binding signal was 1.69 fold enrichment (6-mer frequency, TF over GST control) in the experiment with FLI1; 1.41 fold enrichment (6-mer frequency, TF over GST control) in the experiment with ELK1; 1.5 fold enrichment (6-mer frequency, TF over GST control) with GABPA; 1.38 fold enrichment (6-mer frequency, TF over GST control) with ERG; 1.46 fold enrichment (6-mer frequency, TF over GST control) with ELF1; 1.29 fold enrichment (6-mer frequency, TF over GST control) in the experiment with EHF. Moreover, the binding signal is 1.52 fold enrichment (6-mer frequency, TF over GST control) with SPI1; 1.44 fold enrichment (6-mer frequency, TF over GST control) in the experiment with SPIB; 1.42 fold enrichment (6-mer frequency, TF over GST control) with ELK3.
TAATAC: the binding signal with FLI1 is 1.11 fold enrichment (6-mer frequency, TF over GST control); with ELK1 it was 1.07 fold enrichment (6-mer frequency, TF over GST control); with GABPA, 1.04 fold enrichment (6-mer frequency, TF over GST control); in the experiment with ERG it was 1.09 fold enrichment (6-mer frequency, TF over GST control); with ELF1, 1.13 fold enrichment (6-mer frequency, TF over GST control); with EHF it was 1.13 fold enrichment (6-mer frequency, TF over GST control). For the same sequence, the binding signal is 1.05 fold enrichment (6-mer frequency, TF over GST control) with SPI1; 1.06 fold enrichment (6-mer frequency, TF over GST control) in the experiment with SPIB; 1.04 fold enrichment (6-mer frequency, TF over GST control) with ELK3.
Consider CTTCGG, for which the binding signal in the experiment with FLI1 was 1.48 fold enrichment (6-mer frequency, TF over GST control); with ELK1, 1.46 fold enrichment (6-mer frequency, TF over GST control); with GABPA it was 1.58 fold enrichment (6-mer frequency, TF over GST control); with ERG, 1.35 fold enrichment (6-mer frequency, TF over GST control); with ELF1, 1.39 fold enrichment (6-mer frequency, TF over GST control); with EHF, 1.24 fold enrichment (6-mer frequency, TF over GST control). Also, the binding signal in the experiment with SPI1 is 1.37 fold enrichment (6-mer frequency, TF over GST control); in the experiment with SPIB, 1.46 fold enrichment (6-mer frequency, TF over GST control); with ELK3 it was 1.38 fold enrichment (6-mer frequency, TF over GST control).
With CCGCAT, the binding signal in the experiment with FLI1 is 1.61 fold enrichment (6-mer frequency, TF over GST control); in the experiment with ELK1, 1.59 fold enrichment (6-mer frequency, TF over GST control); with GABPA, 1.54 fold enrichment (6-mer frequency, TF over GST control); in the experiment with ERG it was 1.52 fold enrichment (6-mer frequency, TF over GST control); with ELF1, 1.58 fold enrichment (6-mer frequency, TF over GST control); with EHF, 1.61 fold enrichment (6-mer frequency, TF over GST control). In addition, the binding signal with SPI1 was 1.99 fold enrichment (6-mer frequency, TF over GST control); with SPIB, 1.55 fold enrichment (6-mer frequency, TF over GST control); with ELK3, 1.6 fold enrichment (6-mer frequency, TF over GST control).
